“And” between values parts separate entries of the source, which are not always exact repeats. Equal entries are not always repeated. The campaign covered roughly 5,500 compounds. About 2,000 (36%) were called active. Roughly 18% stayed inconclusive and do not appear here. Rule as the data show it: active = normalized growth mostly below about 0.91 (no sharp cut-off); inconclusive = no clear call, values can overlap the other calls; inactive = mostly above about 0.92. The list shows a part of the results.
Assay: chemical genetic growth profiling, strain panel (AID 1159580);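 also: tested at 20 µM; growth read once vehicle control cultures reached saturation at 30 °C; 1 = growth at the plate median or of vehicle wells; lower values mean less growth of the strain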
Conditions: S. cerevisiae deletion strains, growth OD

Measured: normalized growth

Nc1ccc(S(=O)(=O)Nc2ncccn2)cc1
inactive: locus YAL013W, strain DEP1, active compounds read low 0.982 | locus YAL021C, strain ccr4, active compounds read low 0.968 | locus YAL026C, strain drs2, active compounds read low 0.986 | locus YAL030W, strain snc1, active compounds read low 0.994 | locus YBL061C, strain skt5, active compounds read low 0.985 | locus YBR009C, strain hhf1, active compounds read low 0.986 | locus YBR021W, strain FUR4, active compounds read low 0.992 | locus YBR023C, strain chs3, active compounds read low 0.993 | locus YBR171W, strain sec66, active compounds read low 0.973 | locus YBR229C, strain ROT2, active compounds read low 0.96 | locus YBR231C, strain swc5, active compounds read low 1.02 | locus YBR279W, strain paf1, active compounds read low 0.995 | locus YCL011C, strain gbp2, active compounds read low 0.957 | locus YCL016C, strain dcc1, active compounds read low 1.01 | locus YCL029C, strain bik1, active compounds read low 0.991 | locus YCL069W, strain vba3, active compounds read low 0.954 | locus YCR088W, strain abp1, active compounds read low 0.976 | locus YDL005C, strain med2, active compounds read low 0.985 | locus YDL035C, strain GPR1, active compounds read low 0.979 | locus YDL040C, strain nat1, active compounds read low 0.971 | locus YDL074C, strain BRE1, active compounds read low 0.969 | locus YDL101C, strain DUN1, active compounds read low 0.981 | locus YDL134C, strain PPH21, active compounds read low 0.999 | locus YDL185W, strain tfp1, active compounds read low 0.988 | locus YDL192W, strain arf1, active compounds read low 1 | locus YDR001C, strain nth1, active compounds read low 0.965 | locus YDR069C, strain doa4, active compounds read low 0.97 | locus YDR101C, strain arx1, active compounds read low 1.01 | locus YDR137W, strain rgp1, active compounds read low 0.964 | locus YDR150W, strain NUM1, active compounds read low 0.985 | locus YDR159W, strain sac3, active compounds read low 0.955 | locus YDR162C, strain NBP2, active compounds read low 0.996 | locus YDR195W, strain ref2 0.956 | locus YDR297W, strain sur2, active compounds read low 0.975 | locus YDR318W, strain mcm21, active compounds read low 1 | locus YDR334W, strain swr1, active compounds read low 0.935 | locus YDR335W, strain msn5, active compounds read low 0.988 | locus YDR388W, active compounds read low 0.994 | locus YDR392W, strain spt3, active compounds read low 1 | locus YDR502C, strain sam2, active compounds read low 1.01 | locus YEL003W, strain gim4, active compounds read low 0.991 | locus YEL037C, strain rad23, active compounds read low 0.967 | locus YEL061C, strain CIN8 (second series), active compounds read low 0.967 | locus YEL061C, strain CIN8, active compounds read low 0.988 | locus YER015W, strain faa2, active compounds read low 0.994 | locus YER016W, strain bim1, active compounds read low 0.968 | locus YER110C, active compounds read low 0.968 | locus YER111C, strain swi4, active compounds read low 1 | locus YER155C, strain BEM2 (second series), active compounds read low 0.989 | locus YER155C, strain BEM2, active compounds read low 0.991 | locus YER167W, strain BCK2, active compounds read low 0.99 | locus YFR010W, strain ubp6, active compounds read low 0.941 | locus YGL078C, strain dbp3, active compounds read low 1 | locus YGL086W, strain mad1, active compounds read low 0.997 | locus YGL167C, strain pmr1, active compounds read low 0.976 | locus YGL173C, strain kem1, active compounds read low 0.994 | locus YGL227W, strain vid30, active compounds read low 0.995 | locus YGL240W, strain doc1, active compounds read low 0.986 | locus YGL248W, strain PDE1, active compounds read low 0.978 | locus YGL253W, strain hxk2, active compounds read low 0.923 | locus YGR078C, strain PAC10, active compounds read low 0.986 | locus YGR135W, strain pre9, active compounds read low 0.997 | locus YGR252W, strain gcn5, active compounds read low 0.957 | locus YHR013C, strain ard1, active compounds read low 0.984 | locus YHR027C, strain rpn1, active compounds read low 0.988 | locus YHR030C, strain SLT2, active compounds read low 0.999 and 0.97 | locus YHR079C, strain IRE1 (second series), active compounds read low 1 | locus YHR079C, strain IRE1, active compounds read low 0.979 | locus YHR094C, strain hxt1, active compounds read low 0.994 | locus YHR129C, strain ARP1, active compounds read low 0.987 | locus YHR142W, strain chs7, active compounds read low 0.984 | locus YHR200W, strain rpn10, active compounds read low 0.992 | locus YIL066C, strain RNR3, active compounds read low 0.984 | locus YIL073C, strain SPO22, active compounds read low 1.02 | locus YIL125W, strain kgd1, active compounds read low 0.995 | locus YIR030C, strain dcg1, active compounds read low 0.997 | locus YJL092W, strain hpr5, active compounds read low 0.974 | locus YJL095W, strain BCK1 (second series), active compounds read low 0.995 | locus YJL095W, strain BCK1, active compounds read low 0.994 and 0.979 | locus YJL115W, strain asf1, active compounds read low 0.97 | locus YJL129C, strain trk1, active compounds read low 0.984 | locus YJL134W, strain LCB3, active compounds read low 0.993 | locus YJL154C, strain vps35, active compounds read low 0.969 | locus YJL164C, strain tpk1, active compounds read low 0.992 | locus YJL166W, strain qcr8, active compounds read low 0.936 | locus YJL168C, strain set2, active compounds read low 0.992 | locus YJL187C, strain SWE1 (second series), active compounds read low 0.986 | locus YJL187C, strain SWE1, active compounds read low 0.974 | locus YJR043C, strain POL32, active compounds read low 1.01
